In PubChem BioAssay:
Calls of active or inactive are those of the source. Cut-off read from the data, not from the text of the source: active = fold change permeability below about 0.7 or above about 1.3; inactive = in between.

assay: modulators of brain endothelial barrier permeability, primary screen, cell-based, FITC-avidin fluorescence, HTS (AID 1963498); conditions: actives lie on both sides; note: test concentration not given here

Fold change permeability, inactive:
OC[C@H]1O[C@@H](n2cnc3c(NC4CCCCC4)ncnc32)[C@H](O)[C@@H]1O 1.2, NC(=O)C1=CN(C2OC(COP(=O)(O)OP(=O)(O)OC[C@H]3O[C@@H](n4cnc5c(N)ncnc54)C(OP(=O)(O)O)[C@H]3O)C(O)C2O)C=CC1 (stereo not given in full) 0.9, CN1CCN(C(=O)c2ccc(-n3nc(-c4ccc(C(=O)O)cc4)cc3-c3cc(C(C)(C)C)cc(C(C)(C)C)c3)cc2)CC1 1, COc1ccc(S(=O)(=O)N(CC(=O)NO)CC(C)C)cc1 1.1, NC(N)=NCc1cccc(I)c1 0.9, C[C@H](CSC(=O)c1ccccc1)C(=O)N1C[C@@H](Sc2ccccc2)C[C@H]1C(=O)O 1, O=C(Nc1ccc(-n2nc(C(F)(F)F)cc2C(F)(F)F)cc1)c1ccncc1F 1.2, CCC(=O)c1ccc2c(c1)N(CCCN(C)C)c1ccccc1S2 1.1

Fold change permeability, active:
Cc1nc(N=Nc2ccc(C(=O)O)cc2)c(COP(=O)(O)O)c(C=O)c1O 0.7, CCn1c(=O)[nH]c2cc(Cl)c(Cl)cc21 0.7, N=C(N)N1CCc2ccccc2C1 1.3, CCCC(=O)NCCc1csc(-c2ccc(Cl)cc2)n1 1.5, O=C1NC(=O)c2c1c(-c1ccccc1)cc1[nH]c3ccc(O)cc3c21 0.7, Clc1ccc(N2CCN(Cc3cc4ccccn4n3)CC2)cc1 1.3, CC(=O)O[C@H]1CC[C@@]2(C)C(=CC[C@@H]3[C@@H]2CC[C@]2(C)C(c4cccnc4)=CC[C@@H]32)C1 1.8
